Compound activity (PubChem BioAssay)
dFosB act – activators of mouse delta FosB homodimer. 0.99% of 340,000 active. AID 493131. purified delta FosB, TAMRA-CDK5 oligo fluorescence polarization; percent of positive-control signal above neutral wells. activation, % at 25 µM. P13346;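 active means mean activation above about 17%, with every replicate also reaching it, limit read from the data, passing the limit was not always enough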
Rtt109 Vps75 – inhibitors of Candida albicans Rtt109/Vps75 histone acetyltransferase. AID 540336. inhibition, % at 34.9 µM. 0.16% of 330,000 active. Q5AAJ8. purified Rtt109/Vps75, ThioGlo CoA-SH fluorescence, 4 h;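 active means inhibition of at least 50% in every replicate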
esBAF inh – SWI/SNF esBAF complex inhibition. mouse ES cells, Bmi1-luciferase knock-in reporter, 24 h; 100% = twice the neutral-well signal. 2% of 350,000 active. reporter increase, % at 12.5 µM; in the data active means activation above about 40%;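 further: 0% = median of the plate's neutral control wells and 100% = double that signal; a rise in the Bmi1 reporter signal indicates esBAF inhibition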
Dyrk1A ADPGlo – inhibitors of rat Dyrk1A kinase. Q63470. ADP-Glo luminescence, NFATc1 peptide. inhibition, % at 12.5 µM. 0.43% of 310,000 active. AID 504441; in the data active means inhibition above about 50%;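 further: plate controls were vehicle with enzyme for no effect and no enzyme for full effect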
CDK5 inh – blocks human CDK5/p35 kinase activity; Q00535+Q15078; Recombinant CDK5/p35, ADP-Glo luminescence, 60 min; inhibition, % at 10 µM; 0.01% of 330,000 active; AID 488839;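 active means highest replicate inhibition of at least 50% and at least 75% of replicates reaching 50%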;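 further: plate controls were DMSO neutral control for no effect and GW8510 at 10 µM for full effect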
Target sequence (Q00535 whole entry, looked up): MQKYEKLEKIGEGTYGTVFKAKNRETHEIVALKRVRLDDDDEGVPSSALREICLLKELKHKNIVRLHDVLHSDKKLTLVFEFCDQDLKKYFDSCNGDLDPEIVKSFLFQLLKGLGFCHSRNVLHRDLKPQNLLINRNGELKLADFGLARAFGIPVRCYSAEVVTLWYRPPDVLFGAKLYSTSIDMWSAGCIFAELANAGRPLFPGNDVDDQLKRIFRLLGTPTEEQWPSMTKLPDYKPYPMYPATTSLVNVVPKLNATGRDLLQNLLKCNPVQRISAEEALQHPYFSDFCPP
Target sequence (Q15078 whole entry, looked up): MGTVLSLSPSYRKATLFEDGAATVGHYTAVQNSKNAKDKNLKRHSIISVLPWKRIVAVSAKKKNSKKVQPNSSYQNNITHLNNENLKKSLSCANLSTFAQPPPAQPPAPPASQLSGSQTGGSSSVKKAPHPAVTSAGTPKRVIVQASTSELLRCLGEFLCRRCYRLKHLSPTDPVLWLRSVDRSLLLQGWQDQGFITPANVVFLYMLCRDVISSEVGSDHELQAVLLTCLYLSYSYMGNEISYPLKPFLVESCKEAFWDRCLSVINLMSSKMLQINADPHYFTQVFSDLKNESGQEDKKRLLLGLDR
SMARCA2 act – increases SMARCA2 function in MMTV reporter cells | MG213 cells, MMTV-luciferase reporter, dexamethasone, overnight | activation, % at 9.1 µM | 1% of 370,000 active; in the data active means activation above about 7.8%;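 further: 0% = vehicle wells and 100% = reference activator wells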
Numbers without * were called inactive; ? = inconclusive; nt = not tested or not shown. The list is not random: actives were taken first. Their share in the collection is about 3.2%.

SMILES | dFosB act | Rtt109 Vps75 | esBAF inh | Dyrk1A ADPGlo | CDK5 inh | SMARCA2 act
CCCNC(=O)N1C[C@H](O)COC[C@@H]2O[C@@H](CC(=O)NCc3ccncn3)CC[C@H]21 | nt | nt | -4 | nt | nt | nt
CCn1c(C)nc2cc(C(=O)N/N=C/c3ccccc3)ccc21 | -1 | 0 | 43* | 1 | 2 | 3
Oc1ccc(/C=N/N2CCCCC2)c(O)c1 | -4 | 12 | 28 | 12 | 2 | 3
CCCC#Cc1cnc2c(c1)C(=O)N([C@@H](C)CO)C[C@@H](C)[C@H](CN(C)C(=O)Nc1ccccc1F)O2 | nt | nt | 2 | nt | nt | nt
COc1cccc(-c2sc3cc(OC)c(OC)cc3c2-c2ccc(OCCN3CCCCC3)cc2)c1 | 34* | 2 | -12 | 1 | 0 | nt
C=C(C)CSc1nncn1/N=C/c1ccc(OC)cc1 | -12 | 11 | 50* | 4 | 0 | 6
Cc1cccc(NCc2nc3ccccc3n2C)c1 | 2 | -5 | 61* | nt | 2 | 7
CC(C)(C)c1ccc(OC(=O)N2CCOCC2)cc1 | -9 | -9 | 45* | -3 | 0 | 4
CCOc1ccc(-c2ccc(SC)nn2)cc1 | -1 | -1 | -75 | 56* | 33 | -4
O=C(Nc1ccc2c(c1)OCO2)N[C@@H]1CC[C@H](CC(=O)N2CCN(c3ccccc3)CC2)O[C@H]1CO | nt | nt | 4 | nt | nt | nt
CN1C(=O)c2cc(NC(=O)c3cccc(F)c3)ccc2OC[C@@H]2O[C@@H](CC(=O)NC3CCC3)CC[C@H]21 | nt | nt | 7 | nt | nt | nt
Oc1cccc(Nc2nc(NCC3CCCO3)c3ccccc3n2)c1 (centres undefined) | 59* | ? | 0 | 39 | 7 | nt
O=C(c1cnsn1)N1CCC(CO)(Cc2cccc(F)c2)CC1 | -1 | -4 | 70* | 5 | -2 | 2
CN=C(c1ccc(C)cc1)n1c(=S)nc(-c2ccc(C)cc2)n(C)c1=S | -13 | -1 | 83* | -1 | 0 | 0
COC(=O)Cc1ccc(NC(=O)c2cccs2)cc1 | -3 | -2 | 49* | -1 | 1 | 3
COc1ccc(NC(=O)N(C)C[C@@H]2Oc3ncc(-c4ccc(F)cc4)cc3C(=O)N([C@H](C)CO)C[C@@H]2C)cc1 | nt | nt | -4 | nt | nt | nt
C[C@@H]1CN([C@H](C)CO)S(=O)(=O)c2ccc(-c3cccnc3)cc2O[C@@H]1CN(C)C | nt | nt | -2 | nt | nt | nt
N#C[C@@H]1[C@@H](c2ccccc2)[C@H](CO)N1C(=O)Nc1cccc(F)c1 | nt | nt | -1 | nt | nt | nt
COc1cccc(C(=O)N=c2sc3c(C)ccc(OC)c3n2C)c1 | 0 | -2 | 48* | 1 | 0 | 0
O=C(NCc1cccs1)Nc1cccc(Cl)c1 | -5 | -2 | 59* | -3 | -1 | 1
C[C@@H]1CCCCO[C@H](CN(C)Cc2ccc(C(F)(F)F)cc2)[C@@H](C)CN([C@@H](C)CO)C(=O)c2cc(NS(=O)(=O)c3cn(C)cn3)ccc2O1 | nt | nt | 1 | nt | nt | nt
Cc1cccc(-c2nc3ccccc3c(=O)n2N)c1 | 4 | -3 | -1 | -1 | 1 | 0
Nc1c(C(=O)c2cccs2)oc2ccccc12 | -1 | -1 | 54* | 12 | -1 | 3
CCCCSC(=O)Nc1ccccc1 | 2 | -4 | 50* | -1 | 1 | 4
CN1C(=O)c2cc(NC(=O)c3cccc(F)c3)ccc2OC[C@H]2O[C@@H](CC(=O)Nc3ccccc3)CC[C@H]21 | nt | nt | 2 | nt | nt | nt
SMILES | dFosB act | Rtt109 Vps75 | esBAF inh | Dyrk1A ADPGlo | CDK5 inh | SMARCA2 act
Cn1c(C(=O)N2CCc3ccccc3C2)cc2oc3ccccc3c21 | 4 | 3 | 55* | 14 | -1 | nt
C[C@@H]1CN([C@@H](C)CO)S(=O)(=O)c2ccc(C3=CCCC3)cc2O[C@@H]1CN(C)Cc1ccccc1 | nt | nt | -2 | nt | nt | nt
O=C(CCSCCC(=O)NN=Cc1ccccc1O)NN=Cc1ccccc1O | 36* | -6 | 33 | -1 | -3 | -2
COc1ccc(C(=O)Nc2ccc3nc(C)c(C)nc3c2)cc1 | -33 | -22 | 62* | 5 | -3 | -1
O=C(Nc1ccc(Nc2ccccc2)cc1)c1ccc(Br)o1 | 0 | 33 | 57* | 4 | 0 | 3
Cc1ccc(C2/C(=C(\O)c3cnn(-c4ccccc4)c3C)C(=O)C(=O)N2CCN(C)C)o1 (centres undefined) | -2 | 11 | 48* | 0 | 1 | 2
S=C(NCc1ccc2c(c1)OCO2)Nc1ccc2nsnc2c1 | 2 | 6 | 56* | 19 | 3 | -5
C=CCn1c(=O)c2ccc(C(=O)NCc3ccccc3)cc2n(Cc2ccc(Cl)cc2)c1=O | -2 | -1 | nt | -2 | 2 | -1
Cc1cc(=O)cc(C)n1-c1ccc(Cl)cc1 | 0 | 6 | nt | 5 | -1 | 2
